# PubChem BioAssay (NCATS)
# Where “and” joins values, the source holds several entries; their conditions need not be identical. Identical values can stand only once. Results filed as inconclusive are left out. Entries that show only a call come without a potency. Calls of active or inactive are those of the source. Calls come from the whole dose curve; as a rule, active = well fitted curve in the direction sought with a large enough effect; inconclusive = small, poorly fitted or top-dose-only effect, or another doubt; inactive = no such curve, though single readings can be large; an effect the other way counts as inactive or inconclusive. Residues, ends and D or L forms follow the SMILES beside them. *: point of attachment. Cbz = O=C(OCc1ccccc1)*
# Assays:
# [1] = target: Beta-2 adrenergic receptor (Homo sapiens) (UniProt P07550); experiment: qHTS validation assay of beta-arrestin-biased ligands of beta2-adrenergic receptor (AID 485366)
# Chain of Beta-2 adrenergic receptor (Homo sapiens) (P07550 whole entry, looked up): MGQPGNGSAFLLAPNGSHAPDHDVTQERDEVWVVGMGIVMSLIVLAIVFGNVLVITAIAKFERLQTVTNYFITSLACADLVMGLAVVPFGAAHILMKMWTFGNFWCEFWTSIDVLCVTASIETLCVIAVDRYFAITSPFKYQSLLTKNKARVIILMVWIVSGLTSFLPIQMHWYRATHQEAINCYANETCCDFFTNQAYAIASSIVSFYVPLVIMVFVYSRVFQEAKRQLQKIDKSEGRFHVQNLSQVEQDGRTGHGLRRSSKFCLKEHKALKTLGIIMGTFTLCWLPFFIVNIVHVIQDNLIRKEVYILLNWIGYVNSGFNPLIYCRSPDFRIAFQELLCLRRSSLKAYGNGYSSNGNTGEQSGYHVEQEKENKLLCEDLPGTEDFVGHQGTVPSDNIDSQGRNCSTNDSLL
# In short: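 qHTS, Tango cells, 1500 cells/well, DMEM + 1% FBS. Cpd 18 hr at 37 degrees C. Luciferin/ATP/CoA detection mix, 15 min RT, luminescence read. %Activity from corrected signal; CRC fit, curve class.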
# [2] = target: ATP-dependent 6-phosphofructokinase (Trypanosoma brucei brucei) (UniProt O15648); experiment: qHTS Validation Assay to Find Inhibitors of T. brucei phosphofructokinase (AID 485368); note: potency is the fitted concentration of half-maximal effect
# Chain of ATP-dependent 6-phosphofructokinase (Trypanosoma brucei brucei) (O15648 whole entry, looked up): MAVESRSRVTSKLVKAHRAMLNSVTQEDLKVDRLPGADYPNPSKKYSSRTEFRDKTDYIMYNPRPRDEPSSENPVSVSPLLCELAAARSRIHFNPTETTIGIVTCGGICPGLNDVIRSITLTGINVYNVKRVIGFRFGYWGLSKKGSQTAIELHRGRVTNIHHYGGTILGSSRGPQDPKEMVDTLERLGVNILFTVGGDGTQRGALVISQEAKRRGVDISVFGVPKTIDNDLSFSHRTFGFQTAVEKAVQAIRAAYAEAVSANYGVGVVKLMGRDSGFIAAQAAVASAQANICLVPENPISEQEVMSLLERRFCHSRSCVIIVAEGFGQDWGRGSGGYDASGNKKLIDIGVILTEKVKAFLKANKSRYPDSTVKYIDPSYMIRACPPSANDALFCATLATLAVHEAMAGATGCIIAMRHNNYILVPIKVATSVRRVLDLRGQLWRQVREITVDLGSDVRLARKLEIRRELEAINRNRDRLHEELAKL
# In short: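 Luminescent ADP detection measures PFK turnover of fructose-6-phosphate (0.5 mM) with ATP (0.1 mM) at pH 8.0. Reaction runs 45 min at room temperature with 1.25 nM enzyme; inhibitors tested as titrations up to 57 uM.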
# [3] = Quantitative high throughput screen for delayed death inhibitors of the malarial parasite plastid, 96 hour incubation (AID 488745); note: nearly all actives have a fitted effect of over 70% in size; note: potency is the fitted concentration of half-maximal effect
# In short: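 Luciferase-expressing P. falciparum, infected RBCs 2% Hct/0.1% parasitemia (final); 96 h cpd exposure, 37 C, 5% CO2; RPMI 1640 + 0.5% Albumax, bicarbonate, gentamycin. Readout: luminescence loss = growth inhibition.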
# [4] = Quantitative high throughput screen for delayed death inhibitors of the malarial parasite plastid, 48 hour incubation (AID 488752); note: nearly all actives have a fitted effect of over 65% in size; note: potency is the fitted concentration of half-maximal effect
# In short: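 Luciferase-expressing P. falciparum in RBCs, 2% Hct, 0.1% parasitemia final; RPMI 1640 + 0.5% Albumax; 48 h, 37 C, 5% CO2; luminescence readout, signal drop = growth inhibition.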
# [5] = target: Thioredoxin reductase 1, cytoplasmic (Rattus norvegicus) (UniProt O89049); experiment: qHTS Assay for Substrates of Mammalian Selenoprotein Thioredoxin Reductase 1 (TrxR1) (AID 488772);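 note: series mostly up to about 57 µM; a drop in NADPH fluorescence below the no-compound background marks a TrxR1 substrate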
# Chain of Thioredoxin reductase 1, cytoplasmic (Rattus norvegicus) (O89049 whole entry, looked up): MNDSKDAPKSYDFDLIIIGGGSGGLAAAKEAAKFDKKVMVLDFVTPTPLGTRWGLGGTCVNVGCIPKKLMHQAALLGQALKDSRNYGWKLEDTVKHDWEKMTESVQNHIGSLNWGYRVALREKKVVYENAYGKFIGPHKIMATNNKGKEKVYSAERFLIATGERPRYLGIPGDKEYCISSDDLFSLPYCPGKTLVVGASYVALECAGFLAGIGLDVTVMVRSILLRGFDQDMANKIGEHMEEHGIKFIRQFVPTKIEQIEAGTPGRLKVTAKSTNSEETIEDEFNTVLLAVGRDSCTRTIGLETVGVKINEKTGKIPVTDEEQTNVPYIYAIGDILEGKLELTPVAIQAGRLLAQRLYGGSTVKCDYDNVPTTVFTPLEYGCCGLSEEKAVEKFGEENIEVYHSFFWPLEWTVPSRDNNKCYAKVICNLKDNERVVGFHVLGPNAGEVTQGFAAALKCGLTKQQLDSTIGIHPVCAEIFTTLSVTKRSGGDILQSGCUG
# In short: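 In this dual-purpose format, potential substrates are identified from the first fluorescence read after selenite addition, not from the 8-minute delta. Rat enzyme is preincubated with NADPH and then with compound at ~22 deg C.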
# [6] = target: Thioredoxin reductase 1, cytoplasmic (Rattus norvegicus) (UniProt O89049); experiment: qHTS Assay for Inhibitors of Mammalian Selenoprotein Thioredoxin Reductase 1 (TrxR1) (AID 488773); conditions: Potency: inhibition;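 note: drop in NADPH fluorescence over an 8 min run after selenite addition; series mostly up to about 57 µM; nearly all actives have a fitted effect of over 40% in size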
# In short: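 Inhibition is scored from the loss of NADPH fluorescence between first and last reads of an 8-min kinetic run. Selenite (400 uM) was the substrate, added after 15 min compound preincubation at room temperature.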
# [7] = target: Flap endonuclease 1 (Homo sapiens) (UniProt P39748); experiment: qHTS Validation Assay for the Inhibitors of Human Flap endonuclease 1 (FEN1) (AID 488816); note: potency is the fitted concentration of half-maximal effect
# Chain of Flap endonuclease 1 (Homo sapiens) (P39748 whole entry, looked up): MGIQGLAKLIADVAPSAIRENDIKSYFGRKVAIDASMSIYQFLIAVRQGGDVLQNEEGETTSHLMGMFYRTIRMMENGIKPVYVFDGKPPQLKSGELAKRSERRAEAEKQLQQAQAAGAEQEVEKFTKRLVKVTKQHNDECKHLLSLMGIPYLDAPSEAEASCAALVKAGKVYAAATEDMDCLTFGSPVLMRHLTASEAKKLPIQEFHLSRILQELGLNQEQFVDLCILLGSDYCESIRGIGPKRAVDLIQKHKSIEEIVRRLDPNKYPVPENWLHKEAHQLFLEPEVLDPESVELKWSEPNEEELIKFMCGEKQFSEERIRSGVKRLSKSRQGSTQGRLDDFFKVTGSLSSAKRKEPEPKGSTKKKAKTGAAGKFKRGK
# In short: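 qHTS format: compounds and 10 nM FEN1 incubated 15 min at room temperature before adding 50 nM substrate. Cleavage followed by reads at 0 and 15 min; normalized data fitted to a four-parameter Hill curve.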
# [8] = target: M-phase phosphoprotein 8 (Homo sapiens) (UniProt Q99549); experiment: qHTS Validation Assay for Inhibitors for MPP8 Chromodomain Interactions with Methylated Histone Tails (AID 488949); note: nearly all actives have a fitted effect of over 55% in size; note: potency is the fitted concentration of half-maximal effect
# Chain of M-phase phosphoprotein 8 (Homo sapiens) (Q99549 whole entry, looked up): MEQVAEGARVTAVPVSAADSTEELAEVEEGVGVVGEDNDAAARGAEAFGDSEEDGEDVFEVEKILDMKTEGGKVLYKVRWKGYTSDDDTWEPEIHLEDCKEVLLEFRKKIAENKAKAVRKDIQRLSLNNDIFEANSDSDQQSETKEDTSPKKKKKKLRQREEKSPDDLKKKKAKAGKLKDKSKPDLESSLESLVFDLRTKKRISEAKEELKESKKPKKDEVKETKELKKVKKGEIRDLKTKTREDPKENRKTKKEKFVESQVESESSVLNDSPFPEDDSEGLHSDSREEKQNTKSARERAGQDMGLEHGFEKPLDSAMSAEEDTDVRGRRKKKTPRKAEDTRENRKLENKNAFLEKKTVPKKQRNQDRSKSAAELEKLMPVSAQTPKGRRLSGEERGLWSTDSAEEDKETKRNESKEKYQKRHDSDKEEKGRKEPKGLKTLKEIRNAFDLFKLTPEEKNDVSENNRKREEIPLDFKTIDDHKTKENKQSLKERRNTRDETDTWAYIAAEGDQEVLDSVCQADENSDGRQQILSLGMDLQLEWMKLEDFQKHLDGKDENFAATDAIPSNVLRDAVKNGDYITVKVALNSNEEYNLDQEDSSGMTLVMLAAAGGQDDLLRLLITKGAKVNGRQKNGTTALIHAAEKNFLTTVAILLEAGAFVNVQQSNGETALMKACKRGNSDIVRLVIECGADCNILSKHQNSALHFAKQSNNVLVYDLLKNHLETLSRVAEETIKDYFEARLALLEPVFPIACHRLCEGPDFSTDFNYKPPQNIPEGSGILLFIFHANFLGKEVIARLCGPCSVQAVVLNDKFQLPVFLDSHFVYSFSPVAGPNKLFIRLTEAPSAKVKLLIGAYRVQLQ
# In short: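 Disruption of the preformed MPP8–trimethyl-H3K9 peptide complex (both 50 nM, 30 min, RT) is measured after 30 min compound exposure, using AlphaScreen proximity beads; aurintricarboxylic acid titration serves as plate control.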
# [9] = target: Chromobox protein homolog 1 (Homo sapiens) (UniProt P83916); experiment: qHTS Validation Assay for Inhibitors of HP1-beta Chromodomain Interactions with Methylated Histone Tails (AID 488953); note: nearly all actives have a fitted effect of over 50% in size; note: potency is the fitted concentration of half-maximal effect
# Chain of Chromobox protein homolog 1 (Homo sapiens) (P83916 whole entry, looked up): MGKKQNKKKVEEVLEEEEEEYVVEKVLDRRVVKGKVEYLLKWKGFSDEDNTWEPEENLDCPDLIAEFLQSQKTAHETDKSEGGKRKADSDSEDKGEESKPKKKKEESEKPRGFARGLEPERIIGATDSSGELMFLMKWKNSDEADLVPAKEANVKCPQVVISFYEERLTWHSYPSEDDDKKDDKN
# In short: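 AlphaScreen proximity readout: streptavidin donor and Ni-chelate acceptor beads, 10 ug/mL final, 30 min dark, RT. Complex of 50 nM HP1-beta and 50 nM b-H3(1-18)K9me3 formed 30 min, then compound-treated 30 min; PBS pH 7.4/0.01% Tween-20.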
# [10] = target: Methanococcus maripaludis chaperonin (MmCpn) (UniProt Q6LX38); experiment: High-Throughput Screening for Modulators of Cytosolic Chaperonin Activity: MmCpn Primary Screen (AID 488978);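 note: 50 nM MmCpn enzyme hydrolysing 30 µM ATP at 37 °C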
# Chain of Methanococcus maripaludis chaperonin (MmCpn) (Q6LX38 1-543): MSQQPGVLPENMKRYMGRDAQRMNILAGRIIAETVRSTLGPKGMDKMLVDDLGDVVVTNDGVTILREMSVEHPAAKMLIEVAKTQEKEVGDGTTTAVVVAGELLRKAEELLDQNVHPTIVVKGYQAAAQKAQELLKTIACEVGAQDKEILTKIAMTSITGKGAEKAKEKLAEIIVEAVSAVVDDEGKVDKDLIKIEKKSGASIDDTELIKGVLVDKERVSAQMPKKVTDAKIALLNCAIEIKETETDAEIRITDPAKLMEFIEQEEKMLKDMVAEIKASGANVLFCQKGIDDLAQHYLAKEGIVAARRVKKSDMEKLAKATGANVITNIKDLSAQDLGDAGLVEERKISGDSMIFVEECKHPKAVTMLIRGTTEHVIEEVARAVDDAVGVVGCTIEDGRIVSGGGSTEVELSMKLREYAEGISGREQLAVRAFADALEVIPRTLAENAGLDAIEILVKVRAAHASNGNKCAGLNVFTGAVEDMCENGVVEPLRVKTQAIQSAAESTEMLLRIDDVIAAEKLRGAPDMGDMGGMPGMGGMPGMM
# In short: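 Measures ATPase turnover of the M. maripaludis chaperonin (50 nM final) against 30 uM ATP over 10 min at 37C, with compound added 5 min beforehand at room temperature. ADP is quantified by HTRF immunodetection.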
Compound,outcome [1],Potency [2],Potency [3],Potency [4],outcome [5],Potency [6],Potency [7],Potency [8],Potency [9],outcome [10]
CCCn1c(=O)c2[nH]c(-c3ccc(S(=O)(=O)O)cc3)nc2n(CCC)c1=O,inactive,inactive,inactive,inactive,inactive,inactive,inactive,inactive,inactive,inactive
O=C1OC(=O)C2C3CCC(O3)C12 (stereo not drawn),inactive,inactive,inactive,inactive,inactive,inactive,inactive,inactive,inactive,inactive
CSC(N)=NCCC[C@H](N)C(=O)O,inactive,inactive,inactive,inactive,inactive,inactive,inactive,inactive,inactive,inactive
N=C(N)c1ccc(N)cc1,inactive,inactive,inactive,inactive,inactive,inactive,inactive,inactive,inactive,–
NC(N)=N[C@@H](CCC(=O)O)C(=O)O,inactive,inactive,inactive,inactive,inactive,inactive,inactive,inactive,inactive,inactive
CC(=O)NNC(=O)N1Cc2ccccc2Oc2ccc(Cl)cc21,inactive,inactive,inactive,inactive,inactive,inactive,inactive,inactive,inactive,–
O=C(O)C1=CC(=C(c2ccc(O)c(C(=O)O)c2)c2ccc(O)c(C(=O)O)c2)C=CC1=O,inactive,60.1 nM (active),inactive,inactive,inactive,inactive,134 nM (active),178 nM (active) and 238 nM (active),199 nM (active),inactive
N[C@@H](Cc1ccc(O)c(I)c1)C(=O)O,inactive,inactive,inactive,inactive,inactive,inactive,inactive,inactive,inactive,inactive
CC(=O)/C(C)=N/O,inactive,inactive,inactive,inactive,inactive,inactive,inactive,inactive,inactive,inactive
COc1ccc(CCN(C)CCc2ccc(OC)c(OC)c2)cc1OC,inactive,inactive,inactive,inactive,inactive,inactive,inactive,inactive,inactive,inactive
CC(N)(C(=O)O)c1ccc(C(=O)O)cc1 (stereo not drawn),inactive,inactive,inactive,inactive,inactive,inactive,inactive,inactive,inactive,inactive
COc1ccccc1N1CCN(CCCCNC(=O)c2ccc3ccccc3c2)CC1,inactive,inactive,2940 nM (active),4650 nM (active),inactive,inactive,inactive,inactive,–,inactive
CNCCNS(=O)(=O)c1cccc2cnccc12,inactive,inactive,inactive,inactive,inactive,inactive,inactive,inactive,inactive,inactive
O=c1onc2n1-c1cc(Br)ccc1OC2,inactive,inactive,inactive,inactive,inactive,inactive,inactive,inactive,–,inactive
C=CC1(C)CC(=O)C2(O)C(C)(O1)C(OC(C)=O)C(O)C1C(C)(C)CCC(O)C12C (stereo not drawn),inactive,inactive,inactive,inactive,inactive,inactive,inactive,inactive,inactive,inactive
CC(C)[C@H](NC(=O)OCc1ccccc1)C(=O)N[C@H](C=O)Cc1ccccc1 (Cbz-Val-Phe-aldehyde),inactive,inactive,2330 nM (active),2940 nM (active),inactive,inactive,inactive,inactive,inactive,inactive
NCC(O)(CS(=O)(=O)O)c1ccc(Cl)cc1 (stereo not drawn),inactive,inactive,inactive,inactive,inactive,–,inactive,inactive,–,inactive
O=C(O)CCC(=O)N1CCCC1C(=O)O (stereo not drawn),inactive,inactive,inactive,–,inactive,inactive,inactive,inactive,inactive,–
COc1ccc(C(=O)NCc2cccnc2)cc1C(=O)NCc1cccnc1,inactive,inactive,–,inactive,inactive,inactive,inactive,inactive,inactive,inactive
CCCCOC(=O)NS(=O)(=O)c1sc(CC(C)C)cc1-c1ccc(Cn2c(CC)nc3c(C)cc(C)nc32)cc1,inactive,inactive,inactive,–,–,inactive,inactive,inactive,inactive,inactive
N[C@H](C(=O)O)[C@H]1C[C@@H]1C(=O)O,inactive,inactive,inactive,inactive,–,inactive,inactive,inactive,inactive,–
CC[N+](CC)(CC)CC(=O)Nc1c(C)cccc1C,inactive,inactive,inactive,–,inactive,–,inactive,inactive,inactive,inactive
O=c1[nH]c(=O)c2nc3ccccc3nc2[nH]1,inactive,inactive,inactive,inactive,inactive,–,–,inactive,inactive,inactive
